Rows were chosen to be rich in hits. Some 0.95% of all compounds tested hit in one or more screens of this group.
ugtP null kill: growth inhibition of S. aureus ugtP deletion strain | S. aureus RN4220 ugtP deletion, OD600 growth, 16 h | AID 1259309 | actives 0.54% (n = 330,000) | growth inhibition, % (no concentration beside the values); in the data active means growth inhibition above about 68%;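 further: plate controls were untreated wells for no effect and antibiotic for full effect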
PrPC surface inh: reduces human prion protein on the cell surface. P04156. cell surface PrPC, TR-FRET read-out. inhibition, % at 13.8 µM. actives 0.43% (n = 370,000). AID 720596; in the data active means inhibition above about 24%; further: 0% = median of the test wells and 100% = reference compound wells
RN4220 kill: S. aureus RN4220 growth inhibition; inhibition, % (test concentration not listed); actives 0.33% (n = 330,000); OD600, 16 h; in the data active means inhibition above about 85%;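 further: plate controls were untreated cells for no effect and reference antibiotic for full effect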
BJeLR viability: kills HRASV12-expressing BJeLR cells; BJeLR (HRASV12) viability, CellTiter-Glo ATP luminescence, 48 h; inhibition, % (test concentration not listed); actives 0.17% (n = 300,000); AID 1554; in the data active means inhibition above about 50%
PrPC confirm: cell surface PrPC inhibition, TR-FRET confirmation | shares compounds with PrPC surface inh | cell surface PrPC level | inhibition, % at 13.8 µM | actives 65% (n = 1,500) | AID 743200; in the data active means inhibition above about 25%
LD9 cytotox: LD9 cell cytotoxicity, PrPc inhibitor counter-screen. actives 29% (n = 1,500). inhibition, % at 13.8 µM. AID 743201. shares compounds with PrPC surface inh. LD9 cells cytotoxicity, luminescence viability; in the data active means inhibition above about 9.5%
Active calls of the source: *; / = not tested or not shown.

SMILES	ugtP null kill	PrPC surface inh	RN4220 kill	BJeLR viability	PrPC confirm	LD9 cytotox
O=C(NN=Cc1ccc(-c2ccc(Br)cc2)o1)c1ccc2c(c1)OCO2	-5	/	-3	/	/	/
CNC(=O)NC(=O)CSc1nc(-c2cccs2)c(C#N)c(=O)[nH]1	2	120*	0	2	124*	-3
O=C(CSc1ncnc2ccccc12)NCCCO	4	36*	-2	4	32*	-7
Clc1nc2ccccc2nc1-c1ccccc1	-1	1	9	5	/	/
CC(C)CC(NC(=O)CCCNC(=O)CCC(=O)OC1O[C@H]2OC3(C)CC[C@H]4[C@H](C)CCC(C1C)C24OO3)C(=O)O (some centres not stated)	/	28*	/	-3	38*	20*
Nc1nc(F)nc2c1ncn2[C@@H]1O[C@H](CO)[C@@H](O)[C@H]1O	/	45*	/	97*	44*	54*
CC(C)(C)OC(=O)C(Cc1ccccc1)NC(=O)c1nc[nH]c1C(=O)N1CCN(c2ccccc2)CC1 (configuration not stated)	6	/	9	/	/	/
NS(=O)(=O)c1ccc(NC(=O)CSc2ncccn2)cc1	-5	5	-2	7	/	/
CC(C)(C)C(=O)c1no[n+]([O-])c1C(=NO)C(C)(C)C	18	/	5	/	/	/
COc1cc(/C=C2\SC(=S)NC2=O)ccc1OS(=O)(=O)c1ccccc1	/	/	/	8	/	/
CCN1/C(=C/c2ccc3cccc(C)c3[n+]2CC)Sc2ccccc21	100*	28*	100*	34	36*	54*
COCC=CC1=CC2=CC(=O)C(C)(OC(=O)c3cnc4ccccc4n3)C(=O)C2=CN1CCCCO (configuration not stated)	1	/	5	/	/	/
CC(C)(C)c1csc(NC(=O)Cn2cnc3ccccc3c2=O)n1	12	35*	0	0	25*	1
COc1cccc(OC(C)c2ccnc3nc(N=CN(C)C)nn23)c1 (configuration not stated)	-2	/	3	/	/	/
CCCNC(=O)c1cc(Cl)c(NC(=O)C2=C(C)OCCS2)cc1OC	-6	26*	1	-2	32*	-2
O=C1CCCN1C(=O)CSc1ccc2ccccc2n1	3	41*	4	/	52*	1
COc1cc(C=NN=C2C(=O)Nc3ccccc32)ccc1O	-6	/	6	/	/	/
COc1ccc(N(C)S(=O)(=O)c2cccc(C(=O)NC3CCCCC3C)c2)cc1 (configuration not stated)	6	26*	9	-8	12	-4
O=C(CNC(=O)c1ccccc1Cl)NN=Cc1ccc2c(c1)OCO2	1	/	-1	/	/	/
Cc1ccc(NC(=O)C(OC(=O)c2ccccc2Cl)c2ccccc2)cc1Cl (configuration not stated)	17	11	-6	1	/	/
Cc1ccsc1C=NN1CCN(C2c3ccccc3-c3ccccc32)CC1	19	/	-9	/	/	/
NC(=O)c1cc(NC(=O)CCc2nc3ccccc3s2)cc(C(N)=O)c1	8	37*	2	-8	31*	5
O=c1[nH]c(Cc2ccccn2)nc2scc(-c3ccccc3Cl)c12	-2	26*	4	4	11	-4
C[n+]1cc2c3c(ccc2c2ccc4cc5c(cc4c21)OCO5)OCO3	/	87*	/	/	101*	99*
O=C(CCl)NC1CCCCN(Cc2ccc(OC(F)(F)F)cc2)C1=O (configuration not stated)	/	-8	/	/	/	/
O=C1NC2C(=CC(O)C(O)C2O)c2cc3c(c(O)c21)OCO3 (configuration not stated)	/	89*	/	/	97*	55*
COc1ccc(S(=O)(=O)N=C2C=CC(=O)C(C)=C2C)cc1	-11	/	1	/	/	/
Cc1ccn(CC(=O)N/N=C/c2cc([N+](=O)[O-])ccc2O)n1	/	-11	/	4	/	/
CN(C)Cc1c(C(=O)NN=Cc2ccc(-c3ccccc3)cc2)nnn1-c1nonc1N	9	/	7	/	/	/
CC(=O)Nc1ccc(Sc2ccc([N+](=O)[O-])o2)cc1	69	69*	41	/	29*	22*

From PubChem BioAssay
